Screens as filed in PubChem.
Shown are actives, neighbours in structure and some others; about 19% of the full set was active somewhere.
LASV entry inh: qHTS for Inhibitors of binding or entry into cells for Lassa Virus; Lassa virus pseudotype entry inhibition, cell reporter; Potency, µM (top dose mostly 37.9 µM), without a hit: top-dose activity change, negative = inhibition, usual class: inhibitors; actives 1.2% (n = 300,000); AID 540256, 2011; calls by dose curve; tested in HEK293 cells; note: potency is the fitted concentration of half-maximal effect; % is set by controls: 0 for no effect and ±100 for the full control effect; nearly all actives have a fitted effect of over 50% in size
Marburg entry inh: qHTS for inhibitors of binding or entry into cells for Marburg Virus; Potency, µM (series often up to 37.8 µM), without a hit: top-dose activity change, negative = inhibition, actives largely listed as inhibitors; Marburg virus pseudotyped entry inhibition, cell reporter; actives 1.8% (n = 300,000); calls by dose curve; tested in HEK293 cells; note: potency is the fitted concentration of half-maximal effect; % is set by controls: 0 for no effect and ±100 for the full control effect
Shiga inhibitor: A qHTS for Small Molecule Inhibitors of Shiga Toxin. Vero cells, Shiga toxin protein synthesis inhibition reporter. inhibition, % at 38.7 µM. actives 9.2% (n = 290,000); in the data active = inhibition mostly above about 28%, no sharp cut-off; inactive = mostly below about 43%; note: 0% is about no effect
Pf growth 96h: Primary qHTS for delayed death inhibitors of the malarial parasite plastid, 96 hour incubation. P. falciparum luciferase reporter growth, 96 h. Potency, µM (highest dose often 28.7 µM), inactives show at the highest dose activity change, negative = inhibition, hits mostly inhibitors. actives 6.9% (n = 320,000). AID 504834, 2011; note: potency is the fitted concentration of half-maximal effect; % is set by controls: 0 for no effect and ±100 for the full control effect
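Infected RBCs, 2% Hct / 0.05% parasitemia final; luciferase-reporter P. falciparum; cpd 96 h, 37 C, 5% CO2; luciferase detection reagent; luminescence.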
Pf growth 48h: Primary qHTS for delayed death inhibitors of the malarial parasite plastid, 48 hour incubation. Potency, µM (highest dose often 28.7 µM), without a hit: at the highest dose activity change, negative = inhibition, hits mostly inhibitors. P. falciparum luciferase growth in erythrocytes, 48 h. AID 504832, 2011. actives 5.9% (n = 310,000); note: potency is the fitted concentration of half-maximal effect; % is set by controls: 0 for no effect and ±100 for the full control effect
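A one-generation exposure of luciferase-tagged malaria parasites in RPMI 1640/Albumax erythrocyte culture, 37 C and 5% CO2. Inhibition is inferred from decreased luminescence after adding detection reagent.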
CHX counter: Cycloheximide Counterscreen for Small Molecule Inhibitors of Shiga Toxin; cell reporter, cycloheximide protein synthesis inhibition counterscreen; max response, %; actives 12% (n = 300,000); AID 2314, 2010; in the data active = max response mostly above about 13%, no sharp cut-off; inactive = mostly below about 14%; note: read at 38.3 µM for the half of the compounds with a filed dose; 0% is about no effect
* marks the source's active call; other numbers are inactive results; u = inconclusive; x = no result given; + = active, no number; [ ] = remark or other dose. Unless noted, calls come from the whole dose curve; as a rule, active = well fitted inhibition curve with a large enough effect; inconclusive = small, poorly fitted or top-dose-only effect, or another doubt; inactive = no such curve, though single readings can be large or run the other way.

SMILES	LASV entry inh	Marburg entry inh	Shiga inhibitor	Pf growth 96h	Pf growth 48h	CHX counter
O=C(NCc1c(O)ccc2ccccc12)c1ccccc1	x	x	10.9	10.4µM*	u	2.1
O=C(C1CC(c2ccc(Cl)c(Cl)c2)=NO1)N1CCC2(CC1)OCCO2 (centres undefined)	-10.5%	24.6%	117.5*	21.6%	106.9%	27.7*
COc1ccc(Cc2nc3ccc(C(=O)N(C)CCO)cc3o2)cc1	u	12.9%[46.1 µM]	-4.1	-33.8%	-13.6%	1.9
Cc1cc(Nc2ccc([N+](=O)[O-])cc2)nc2ccccc12	u	-28.3%[46.1 µM]	18.6	26.1%	u	-3.0
Cc1ccsc1C(=O)OCC(=O)N1CCN(c2ccccc2)CC1	-0.7%[46.1 µM]	u	x	x	x	x
COc1cc2[nH]c(C(=O)N3CCN(c4ccc(F)cc4)CC3)cc2c(OC)c1OC	u	u	2.4	-29.5%	u	-3.6
CC(=O)c1c(C)n(-c2ccc(Cl)cc2)c2ccc(O)cc12	-3.4%[46.1 µM]	3.7%[46.1 µM]	-9.3	12.9%	-6.2%	-1.2
COc1ccc2cc3cc(C(=O)N4CCCCCC4)oc3nc2c1	x	x	72.1*	u	0.0%	40.6*
O=C(NCc1ccc(OC(F)(F)F)cc1)C1CC2Cn3c(nc4ccccc43)C2N1c1ccccc1 (centres undefined)	x	x	0.9	51.5%	-8.8%	-0.3
N/C(=N\OC(=O)Cc1ccccc1[N+](=O)[O-])c1cccnc1	-9.4%	28.3%[46.1 µM]	42.9	76.0%	-7.8%	11.5
Cn1c(C(=O)NC2CCCCC2)cc2c(=O)n(C)c3ccccc3c21	x	x	-16.2	10.4µM*	x	-6.2
CN(C(=O)CSc1nnc(-c2cccnc2)o1)C1CCCCC1	x	x	x	-31.7%	-2.8%	x
CCOC(=O)c1cnc2c(-c3ccc(Cl)cc3)cnn2c1C	13.9%	-1.7%[46.1 µM]	31.9	u	83.6%	14.1*
Cc1cccc(C2c3[nH]c4ccccc4c3CCN2Cc2cnn(-c3ccc(F)cc3)c2)n1 (centres undefined)	8.1%	-28.1%[46.1 µM]	-9.4	22.4%	10.4µM*	-1.2
O=C(COc1ccccc1)Nc1nc2cc3c(cc2s1)OCO3	-18.1%	-24.7%	x	x	x	x
COc1ccccc1CNC(=O)COC(=O)c1ccc(Cl)c(N)c1	0.0%	-10.7%[46.1 µM]	-19.8	-4.5%	-3.9%	7.2
COc1ccc(S(=O)(=O)Nc2ccc3c(c2)OCO3)cc1C	-2.7%	-9.0%	-4.0	1.8%	x	-2.4
CCOC(=O)[C@H]1[C@H]2COc3ccc(OC)cc3[C@@H]2N2C(=O)CN(Cc3ccc(Cl)cc3)C(=O)[C@@]12C	x	x	x	u	14.7µM*	x
Cc1cc(C(=O)CC#N)c(C)n1-c1ccc(OC(F)F)cc1	-9.7%	-18.4%	10.1	13.1µM*	u	1.8
Cc1cc(C)cc(NC(=S)Nc2ccc(Cl)c(Cl)c2)c1	-4.0%[46.1 µM]	u	-11.8	13.2%	13.1µM*	-2.2
CN(C(=O)c1cc(-n2cnnc2)ccc1Cl)c1ccccc1	u	21.6%	42.6*	70.7%	43.2%	16.7*
COc1ccc(CCNC(=O)C(=O)NCC2OCCN2S(=O)(=O)c2ccc(C)cc2)cc1OC (centres undefined)	x	x	-3.6	u	u	-0.9
Nc1nc(-c2c[nH]c3ccccc23)cs1	u	2.9%	44.4	x	u	16.8
CCCCn1c(N)c(N(CCOC)C(=O)COC(=O)COc2cccc(C(C)=O)c2)c(=O)[nH]c1=O	9.4%[46.1 µM]	9.3%	x	u	u	x
CCCC(=O)Nc1nc2ccc(NC(=O)c3ccccc3F)cc2s1	u	-1.9%	46.9*	42.8%	-6.1%	20.9*
SMILES	LASV entry inh	Marburg entry inh	Shiga inhibitor	Pf growth 96h	Pf growth 48h	CHX counter
COc1ccc(-c2nc(CS(=O)(=O)CC(=O)Nc3ccc(Cl)cc3)c(C)o2)cc1	x	-0.8%	40.3*	-28.9%	32.0%	19.4*
C=CCNC(=S)NNC(=O)c1ccc(C)c(Cl)c1	0.9%[46.1 µM]	-9.9%[46.1 µM]	-5.7	35.3%	46.3%	5.7
CCOc1cccc2cc(C(=O)NCc3ccc(OC)cc3)c(=N)oc12	u	14.7%	8.1	10.4µM*	u	-1.5
N#Cc1ccc2c(c1)C[C@]1(c3ccsc3)Oc3c(c(=O)oc4ccccc34)C2O1	x	x	+	u	u	24.0*
COc1ccc(C(=O)N2CCC(CCC(=O)Nc3cccc(C)c3)CC2)cc1	0.9%	u	10.6	-2.2%	-14.4%	13.3
COC(=O)C1CCN(C(c2cccs2)c2sc3nc(C)nn3c2O)CC1 (centres undefined)	x	x	-2.0	17.8%	9.4%	-0.1
O=C(COc1coc(CN2CCc3ccccc3C2)cc1=O)Nc1ccc(Cl)cc1	u	-3.6%	x	32.9%	u	x
Cc1ccc(C(c2nnnn2Cc2cccs2)N2CCN(Cc3ccc4c(c3)OCO4)CC2)cc1 (centres undefined)	11.2µM*	u	-16.3	9.0%	u	2.2
COc1cc(OC)c(NC(=O)c2cc3c(s2)-c2ccc(Cl)cc2SC3)cc1Cl	16.6%[46.1 µM]	4.9%[46.1 µM]	x	x	x	x
COC(=O)Nc1nc2ccc(-c3n[nH]c(=O)c4ccccc34)cc2[nH]1	u	-9.4%	-1.2	66.0%	25.1%	0.6
c1coc(CNc2nc3ccccc3s2)c1	u	u	80.1*	378.6%	183.1%	50.6*
Cc1ccc(-c2nc(CCNC(=O)C(=O)Nc3c(C)cccc3C)cs2)cc1	-3.3%[46.1 µM]	x	x	x	x	x
CCCCN(C(=O)c1cccc(C)c1)c1c(N)n(CCC)c(=O)[nH]c1=O	-21.4%[46.1 µM]	10.6%[46.1 µM]	-13.1	15.2%	7.7%	-1.3
CCCn1c(NC(=O)C2CCN(C(=O)c3ccccc3C)CC2)nc2ccccc21	u	u	x	u	11.7µM*	x
CC1CCc2nc(NC(=O)Cc3cccs3)sc2C1 (centres undefined)	-20.5%	0.0%	94.5*	x	142.4%	47.8*
CCC(C)(C)n1nnnc1C(c1ccccn1)N1CCOCC1 (centres undefined)	-2.4%	1.9%	4.3	-23.5%	-12.7%	-2.3
O=C1C(C=Nc2ccccc2)=C(O)c2ccccc21	u	u	173.3*	x	35.9%	29.3*
Cc1cnc(NC(=O)Cc2cccs2)s1	x	x	50.4	6.7%	94.3%	21.0*
CCc1ccc(CNC(=O)c2ccc(OC3CCN(C(C)=O)CC3)c(OC)c2)nc1	-13.1%	25.6%	-16.0	13.9%	7.2%	-6.6
C#CCOCCOCCOCCNc1nc(N2CCN(C(=O)[C@H](CCCCN)n3cc(CCCC)nn3)CC2)nc(N2CCN(C(=O)[C@H](Cc3ccc(O)cc3)n3cc(CCO)nn3)CC2)n1	6.2%	11.1%	-10.6	-25.3%	-3.1%	-6.3
Cc1cccc(NC(=S)N=Nc2c(O)[nH]c3ccccc23)c1	u	u	12.2	2.94µM*	u	1.5
Cc1cccc(/C(N)=N/OC(=O)Cc2ccccc2)c1	u	u	81.2*	u	50.6%	41.4*
CC(C)c1ccc(NC2CCCN(C(=O)CCN3Cc4ccccc4C3=O)C2)cc1 (centres undefined)	x	x	-3.1	1.85µM*	-17.8%	3.0
O=C(/C=C/c1ccc(Br)cc1)N1CCN(Cc2ccccc2)CC1	-9.8%[46.1 µM]	u	x	x	x	x
